Bioassay records (PubChem)
Only some compounds are listed: those with a hit (about 7% of all), similar ones and a draw of the others.
IL1B secr inh = inhibitors of inflammasome signaling (IL-1 beta secretion) | AID 743279 | 360,000 compounds, 4.7% hits | THP-1 LPS/ATP IL-1B secretion, AlphaLISA, 16 h; hits give low values | activity change, % at 57.5 µM; in the data active = activity change below about -50%; inconclusive = mostly about -30% to -49%; also: % is scaled to controls: 0 for no effect and ±100 for the full control effect
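Secreted IL-1B measured by AlphaLISA bead assay after 16 h compound exposure of THP-1 cells; compounds (final up to 57.5 uM) added 1 h before LPS (250 ng/mL) and ATP (1.25 mM) stimulation; lower signal means less secretion.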
a7 integrin act = activates integrin-mediated alleviation for muscular dystrophy. alpha7betagal myoblasts, beta-gal FDG fluorescence, 48 h. Potency, µM (doses to about 38.3 µM), for inactives: top-dose activation, actives largely listed as activators. 350,000 compounds, 0.064% hits. AID 624291;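 also: potency is read from the fitted curve at half-maximal effect; 100% = response of the positive control SU9516; nearly all actives have a fitted effect of over 60% in size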
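alpha7betagal+/- myoblasts (passage 13, 250/well) treated 48 h at 37C with compounds at 1:260 dilution of DMSO stock. Lysed, then beta-galactosidase activity read as FDG fluorescence (ex 480/em 540) after 30 min, with pre-read for autofluorescence.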
ATXN viability = viability counter-screen for ATXN expression inhibitors | S2 cells (HEK-293 line with an ATXN2-luciferase reporter) viability, CellTiter-Fluor protease fluorescence, 24 h | Potency, µM (titrated, usually from 56.7 µM), hits mostly cytotoxic | 400,000 compounds, 0.49% hits; also: potency is read from the fitted curve at half-maximal effect; nearly all actives have a fitted effect of over 40% in size
D3 antag = blocks the human D3 dopamine receptor | P35462 | AID 652054 | 360,000 compounds, 2.5% hits | max response, negative = inhibition, % | D3R cells, DiscoveRx beta-arrestin luminescence, antagonist mode; hits give low values; in the data active = max response below about -50%; inconclusive = no clear call, values can overlap the other calls; also: % is scaled to controls: 0 for no effect and ±100 for the full control effect
Target sequence (P35462 whole entry, looked up): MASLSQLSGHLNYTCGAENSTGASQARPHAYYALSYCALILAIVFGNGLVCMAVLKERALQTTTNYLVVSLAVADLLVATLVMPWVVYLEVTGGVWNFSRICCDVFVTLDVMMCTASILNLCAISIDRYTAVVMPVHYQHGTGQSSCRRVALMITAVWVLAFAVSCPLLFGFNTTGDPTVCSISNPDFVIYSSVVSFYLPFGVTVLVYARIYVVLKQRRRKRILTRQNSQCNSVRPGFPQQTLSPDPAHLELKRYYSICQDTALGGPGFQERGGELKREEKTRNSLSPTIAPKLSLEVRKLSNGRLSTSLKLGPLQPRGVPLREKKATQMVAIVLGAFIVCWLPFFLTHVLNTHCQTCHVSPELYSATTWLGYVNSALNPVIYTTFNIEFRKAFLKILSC
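Cells expressing the human receptor were seeded at 1500 cells/well, incubated overnight at 37 degrees C in 5% CO2, then exposed to library compounds with dopamine controls for 90 minutes at 37 degrees C before luminescent detection.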
ATXN2 expr inh = reduces ATXN2 reporter expression in HEK-293 cells; AID 1745845; HEK-293 ATXN2-luciferase reporter, luminescence, 24 h; 360,000 compounds, 0.72% hits; Potency, µM (doses to about 57 µM), for the others: at the highest dose activity change, negative = inhibition, most hits filed as inhibitors; also: potency is read from the fitted curve at half-maximal effect; % is scaled to controls: 0 for no effect and ±100 for the full control effect; nearly all actives have a fitted effect of over 55% in size
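ATXN2-luciferase reporter cells (luciferase flanked by upstream and downstream ATXN2 gene portions) were treated 24 h at 37 °C with compounds at up to 57 uM. SteadyGlo luminescence gave expression; GF-AFC fluorescence gave viability.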
DRD3 agonist = activates the human D3 dopamine receptor | max activation, % | 410,000 compounds, 0.58% hits | AID 652048 | D3R DiscoveRx beta-arrestin cells, luminescence, 90 min | P35462; in the data active = max activation above about 30%; also: 0% is about no effect
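Agonist mode: compounds and dopamine controls were applied to plated cells for 90 min at 37 degrees C after an overnight attachment at 1500 cells/well. Luminescent read-out followed 30 - 60 minutes at room temperature with DiscoveRx detection reagent.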
* marks the source's active call; other numbers are inactive results; i = inactive; ? = inconclusive; / = no result shown; [ ] = dose if it differs, or a comment. Unless noted, calls follow the shape of the dose curve; as a rule, active = well fitted curve in the direction sought with a large enough effect; inconclusive = small, poorly fitted or top-dose-only effect, or another doubt; inactive = no such curve, though single readings can be large; an effect the other way counts as inactive or inconclusive.

SMILES | IL1B secr inh | a7 integrin act | ATXN viability | D3 antag | ATXN2 expr inh | DRD3 agonist
Cc1ccc(OCC(=O)Nc2ccc(Cl)cc2)c(-n2nc3ccccc3n2)c1 | -6 | ? | / | -8 | 35µM* | -35
CC1CCN(c2ccc(NC(=O)Cc3ccccc3)cc2)CC1 | -19 | 5% | i | -8 | -3% | -23
Cc1ccc(C(=O)Nc2ccc3ncccc3c2)cc1 | ? | 33% | ? | -19 | -37% | -14
N/C(=N\OC(=O)c1cccc2ccccc12)c1ccccn1 | 30 | -13% | ? | -8 | 6% | 10
CCc1ccc(C2c3c(-c4ccccc4O)n[nH]c3C(=O)N2Cc2ccncc2)cc1 (stereo not drawn) | / | / | 25µM* | / | -19% | -13
OCC1(Cc2cccc(C(F)(F)F)c2)CCN(Cc2cc(F)cc(F)c2)CC1 | -77* | -43% | ? | 6 | ? | -10
C=CCn1c(SCC(=O)N(C)C2CCS(=O)(=O)C2)nnc1-c1ccncc1 (stereo not drawn) | 30 | 21% | i | -54* | 3% | -2
Cc1ccc2c(c1)C1CN(C)CCC1N2Sc1ccccc1[N+](=O)[O-] (stereo not drawn) | -89* | -52% | ? | ? | ? | -11
CCc1cc2cc(C(=O)N3CCN(c4ccccc4)CC3)sc2s1 | 12 | 22% | i | -2 | 13% | 0
Cc1ccccc1NC(=O)/C(=C/c1cccs1)NC(=O)c1ccco1 | -3 | -14% | i | -12 | -14% | -11
COc1ccccc1NC(=S)NC(=O)c1c(-c2ccccc2Cl)noc1C | -15 | -39% | i | 9 | / | -2
COc1ccc(OCC(O)CN2CCc3ccccc3C2)cc1 (stereo not drawn) | -15 | -8% | i | -107* | -2% | -16
COc1ccc(C)cc1NC(=O)c1nc2nc(C)cc(C)n2n1 | 26 | 1% | i | 14 | 0% | 6
CCCCn1nnc(NC(=O)c2ccc(-c3ccccc3[N+](=O)[O-])o2)n1 | 2 | 2% | ? | ? | / | -3
O=C(CNC(=O)c1nc[nH]c1C(=O)NCC(=O)OCc1ccccc1)OCc1ccccc1 | 22 | 35% | i | 82 | -6% | 5
Cc1nn(-c2ccccn2)c2c1C(=O)C(Br)CC2 (stereo not drawn) | -106* | -67% | ? | -9 | ? | -1
CN1CCC(OC(c2ccccc2)c2ccc(Cl)cc2)C1 (stereo not drawn) | / | -60% | i | -74* | ? | -17
CCO[C@@H]1c2c(ccc3ccc(=O)oc23)OC(C)(C)[C@@H]1O | -2 | 13% | i | 19 | 10% | 1
c1ccc(COc2cccc(CN3CCCCC3)c2)cc1 | -11 | -51% | ? | ? | -51% | -23
CC(C)n1cc(CN2CCC(n3nccc3NC(=O)CCCc3ccccc3)CC2)cn1 | -5 | -2% | i | -69* | 5% | -39
CC1(C(=O)Nc2cccc(C(F)(F)F)c2)Cc2c(-c3ccc4c(c3)OCO4)ccnc2O1 (stereo not drawn) | 35 | / | i | -59* | -23% | -15
COCCN(C(=O)CSc1nnc(Nc2ccc(C)cc2)s1)c1c(N)n(CC(C)C)c(=O)[nH]c1=O | -9 | 8% | i | 3 | 0% | -3
O=C(c1cn(CC(=O)N2CCCCC2)c2ccccc12)C1CC1 | 7 | -4% | i | 1 | 1% | 3
Cc1nc(N2CCN(c3ccccn3)CC2)c2c(C)c(C(=O)N3CCN(c4ccc(F)cc4)CC3)sc2n1 | -62* | 38% | ? | 25 | ? | 9
CCc1ccc(S(=O)(=O)Nc2cc(SCC(=O)O)c(O)c3ccccc23)cc1 | 80 | -37% | i | -63* | / | -2
SMILES | IL1B secr inh | a7 integrin act | ATXN viability | D3 antag | ATXN2 expr inh | DRD3 agonist
CCc1ccc(/C=C2\SC(=S)N(CCCC(=O)N3CCCC3)C2=O)cc1 | -29 | -38% | i | 2 | / | -2
Cc1c(CC(=O)NCCCCCC(=O)O)c(=O)oc2c(C)c3oc4c(c3cc12)CCCC4 | 36 | 25% | i | 22 | 19% | 13
O=C(Nc1ccc(Cl)cc1)N1CCN(Cc2ccc3c(c2)OCO3)CC1 | 0 | 13% | i | -12 | -32% | -7
CC(C)(C)OC(=O)NCCCCCc1cn([C@@H](CO)C(=O)NCCCCCCCCCCC(=O)N2CCN(C(=O)OC(C)(C)C)CC2)nn1 | 0 | -42% | 11µM* | 129 | 16µM* | 58*
Cc1c(C)n(CCC#N)c2ccccc12 | 10 | 7% | ? | -5 | -7% | 3
COc1ccccc1C(C)NC(=O)C1CCN(S(=O)(=O)c2cccs2)CC1 (stereo not drawn) | 25 | 3% | i | -17 | -10% | -15
COC(=O)[C@]1(Cc2ccccc2)N[C@H](CN(C)C(=O)Nc2ccccc2)[C@@H]2C(=O)N(C)C(=O)[C@@H]21 | 24 | 1% | i | 9 | -4% | 2
CC(=O)Oc1ccc(N(C(C)=O)S(=O)(=O)c2ccc(C)cc2)c2ccccc12 | 35 | -52% | ? | -12 | 27µM* | -12
COc1ccc(Cn2c(=O)c3oc4ccccc4c3n(Cc3ccc(Cl)cc3)c2=O)cc1 | / | / | / | / | / | -1
N#C/C(=N\Nc1ccccc1)C(=N)N1CCCCC1 | -29 | 4% | i | -29 | 23% | -19
Cc1ccccc1-c1nc(SCc2cccnc2)c2c(=O)n(C)c(=O)n(C)c2n1 | 37 | 18% | i | 8 | -12% | -2
CCCc1cc(=O)oc2cc(C)cc(OCC(=O)NC3CCN(Cc4ccccc4)CC3)c12 | 9 | 13% | i | -28 | / | -20
CC(C)(C)c1csc(NC(=O)c2ccccc2O)n1 | -83* | ? | i | 8 | -1% | 19
COC1=CC(=O)C=C(OC)C1(O)CC(C)=O | 1 | -8% | i | -56* | ? | 0
COc1cnc(-c2ccccn2)nc1Oc1ccccc1Cl | 2 | -4% | i | -1 | 1% | 1
CCOc1ccc(-c2cc(C(=O)O)c3ccccc3n2)cc1 | 21 | 8% | i | -8 | ? | 6
O=C(Nc1cccc(Cl)c1Cl)C1CC(=O)N(c2ccc(Br)cc2)C1 (stereo not drawn) | -6 | 6% | i | 9 | -28% | -12
CC(=O)N1N=C(c2cccc([N+](=O)[O-])c2)OC1(C)c1cccs1 (stereo not drawn) | 0 | -4% | i | 10 | 7% | -5
c1ccc(-c2nc3cc4ccccc4cc3[nH]2)nc1 | -95* | 9% | i | 9 | -22% | 1
Cc1ccc(NC(=O)Cn2cc3c(n2)CCCC3)cc1Cl | / | / | i | / | -4% | -15
